# Pf growth 96h: P. falciparum growth inhibition at 96 hour, primary screen for plastid delayed-death inhibitors | P. falciparum luciferase reporter growth, 96 h | Potency, µM (series often up to 28.7 µM), for inactives: at the top dose activity change, negative = inhibition, usual class: inhibitors | actives 6.9% (n = 320,000) | AID 504834; also: potency is read from the fitted curve at half-maximal effect
#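 Compounds incubated with erythrocytes infected by luciferase-expressing P. falciparum (2% hematocrit, 0.05% parasitemia final) for 96 hours, 37 C in 5% CO2. Growth inhibition scored as decreased luciferase luminescence.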
# Lassa entry inh: Lassa virus entry inhibition | Lassa virus pseudotype entry inhibition, cell reporter | Potency, µM (highest dose often 37.9 µM), for the others: at the highest dose activity change, negative = inhibition, most hits filed as inhibitors | actives 1.2% (n = 300,000) | AID 540256; calls by dose curve; tested in HEK293 cells; also: potency is read from the fitted curve at half-maximal effect; nearly all actives have a fitted effect of over 50% in size
# HCMV inh: inhibitors of human cytomegalovirus; HFF cells, HCMV-luciferase reporter, 72 h; active compounds read low; activity change, negative = inhibition, % at 57.5 µM; actives 4.5% (n = 410,000); AID 1259415; in the data active = activity change below about -60%; inconclusive = no clear call, values can overlap the other calls; inactive = above about -39%
#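 Compounds were evaluated in HFFs infected with an HCMV luciferase reporter virus (MOI 1 PFU/cell). Luciferase in lysates collected 72 h post infection served as the replication measure.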
# HCV inhibitor: inhibitors of hepatitis C virus infection. Huh7.5.1 HCVcc-Cre infection, luciferase reporter, 44 h. Potency, µM (top dose mostly 41.8 µM), for inactives: at the highest dose activity change, negative = inhibition, usual class: inhibitors. AID 651820. actives 3.4% (n = 340,000); also: potency is read from the fitted curve at half-maximal effect
#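 1,000 cells/well; 4 h culture; + compound; + HCVcc-Cre (~0.5 moi); 44 h; luciferase substrate, RT 15 min; read 15 sec.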
# Pf growth 48h: P. falciparum growth inhibition at 48 hours (one generation). actives 5.9% (n = 310,000). P. falciparum luciferase growth in erythrocytes, 48 h. Potency, µM (series often up to 28.7 µM), for inactives: top-dose activity change, negative = inhibition, actives largely listed as inhibitors. AID 504832; also: potency is read from the fitted curve at half-maximal effect
#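 Firefly luciferase activity from engineered P. falciparum reports growth; inhibitors lower the luminescent signal. Cultures contained 2% hematocrit erythrocytes at 0.1% final parasitemia.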
# Marburg entry inh: blocks Marburg virus binding to or entry into cells; Marburg virus pseudotyped entry inhibition, cell reporter; Potency, µM (highest dose often 37.8 µM), without a hit: at the top dose activity change, negative = inhibition, hits mostly inhibitors; actives 1.8% (n = 300,000); AID 540276; calls by dose curve; tested in HEK293 cells; also: potency is read from the fitted curve at half-maximal effect
# * = called active by the depositor; i = inactive; ? = inconclusive; / = not tested or not shown; ! = not active in a repeat; [ ] = dose if it differs, or a comment. A selection: hits, their analogues and other compounds. The true share with any hit is near 14%. Unless noted, calls follow the shape of the dose curve; as a rule, active = well fitted inhibition curve with a large enough effect; inconclusive = small, poorly fitted or top-dose-only effect, or another doubt; inactive = no such curve, though single readings can be large or run the other way. % is scaled to controls: 0 for no effect and ±100 for the full control effect.
SMILES,Pf growth 96h,Lassa entry inh,HCMV inh,HCV inhibitor,Pf growth 48h,Marburg entry inh
O=C(OCc1ccc(Br)cc1)c1cccc(S(=O)(=O)N2CCCC2)c1,10µM*,-19%,-29,?,?,-14%
Cc1ccc(C)c(Cn2c(=O)n(CC3CCC(C(=O)N4CCOCC4)CC3)c(=O)c3sccc32)c1 (stereo not drawn),/,-2%[46.1 µM],-5,/,/,/
CCOC(=O)c1cccc(NC(=O)C2CCCN(S(=O)(=O)c3ccc4c(c3)oc(=O)n4C)C2)c1 (stereo not drawn),/,-1%[46.1 µM],-16,/,/,13%[46.1 µM]
COc1ccc(N2CCN(Cc3cc(OC)c(O)c([N+](=O)[O-])c3)CC2)cc1,42%,-1%,0,-8%,36%,?
COCCn1c(SCC(=O)N2CCCC2)nnc1-c1ccco1,35%,8%,-3,5%,24%,7%[46.1 µM]
COC(=O)c1ccc(CNCC(O)COc2ccc(-c3ccccc3)cc2)cc1 (stereo not drawn),11%,-8%[46.1 µM],24,-8%,?,2%[46.1 µM]
Cc1cc2c(=O)n(C)c(SCC(=O)Nc3ccccc3C)nc2s1,9.3µM*,-21%,-25,15%,?,-2%[46.1 µM]
CCC[C@H]1[C@@H](NC(=O)Nc2ccc(OC)cc2)CC[C@@]23CCCN2C(=O)CCC[C@@H]13,/,/,-2,/,/,/
CCOC(=O)c1cc(C)sc1NC(=O)CSc1nnnn1C,1.7µM*,4%,-15,/,-13%,6%
Cc1ccc(S(=O)(=O)C(CNC(=O)COc2ccccc2)c2ccco2)cc1 (stereo not drawn),/,-29%[46.1 µM],-1,/,/,/
COc1ccc(CC(=O)Nc2ccc(F)c(S(=O)(=O)N3CCOCC3)c2)cc1,/,4%,63,13%,/,0%[46.1 µM]
Cc1ccccc1-n1c(SCc2csc(Nc3ccccc3)n2)nnc1-c1cccnc1,9.3µM*,-18%,-14,?,?,?
Cc1ccc(C(=O)NCc2ccco2)cc1S(=O)(=O)N1CCCC1,27%,?,18,2%,12µM*,7%
Cn1c(=O)c2c(nc(N3CCN(c4ccccc4)CC3)n2CCCc2ccccc2)n(C)c1=O,-15%,?,-10,?,?,-15%
O=C(CCN1CCc2ccccc2C1)Nc1cccc(F)c1,4.1µM*,?,17,-15%,2%,-8%
COc1ccc(/C=C\C(=O)NCc2ccc3[nH]c(C)cc3c2)cc1OC,-28%,-21%,72,2%,-2%,25%
CCc1nc2c(OCCn3cccc3)cccn2c1N(C=O)Cc1ccccc1,/,/,-28,/,/,/
CCOC(=O)[C@H]1[C@H]2COc3ccc(Cl)cc3[C@@H]2N2C(=O)c3cc(F)c(F)cc3NC(=O)[C@@]12C,?,/,-23,?,?,/
CCCNC(=O)c1ccc(S(=O)(=O)c2ccc(OC)cc2)c([N+](=O)[O-])c1,4%,?,?,?,12µM*,?
CC(C)CNC(=O)c1cc([N+](=O)[O-])ccc1N1CCOCC1,56%,2%,48,6%,26%,3%
O=C(NCCCl)Nc1cccc(Br)c1,14%,11%[46.1 µM],13,23%,-9%,13%[46.1 µM]
COc1ccc(CCC(C)NCCc2ccc(Cl)cc2Cl)cc1 (stereo not drawn),-14%,/,20,?,?,/
CCCc1cc(C(=O)Cc2ccc(F)cc2)c(O)cc1O,/,-7%,-20,0%,-15%,11%
CCCCc1ccc(S(=O)(=O)N[C@H]2CC[C@@]34CCCN3C(=O)CCC[C@H]4[C@H]2C)cc1,/,/,-1,/,/,/
CCCCNC(=O)C(C1CCCCC1)N(CCN(C)C)C(=O)CCCN1C(=O)NC(c2ccc(-c3ccccc3)cc2)C(C(=O)OCc2ccccc2)=C1C (stereo not drawn),/,/,/,10µM*,/,/
SMILES,Pf growth 96h,Lassa entry inh,HCMV inh,HCV inhibitor,Pf growth 48h,Marburg entry inh
COc1ccc(OCCn2c(=O)sc3ccccc32)cc1,2.9µM*,13%,23,9%,51%,?
Cn1c(NCCCN2CCOCC2)nc2c1c(=O)n(Cc1ccc(Cl)cc1Cl)c(=O)n2C,3%,11%,?,11µM*,?,?
CN(C)C(=O)Oc1cccc([N+](C)(C)C)c1,4.1µM*!,-3%,-38,-1%[8.37 µM],?,?
CCOC(=O)C1=C(C)N(C)C(C)=C(C(=O)OCC)C1c1ccccc1,?,17%,-38,0%,5.2µM*,1%
COc1ccc(C)cc1S(=O)(=O)N(C)CC(N)=O,10µM*,4%,-13,1%,-7%,-3%[46.1 µM]
CC(=O)c1ccc(C(=O)N2CCc3c([nH]c4ccccc34)C2c2cccc(C)n2)s1 (stereo not drawn),13µM*,4%,38,-12%,?,?
CCOC(=O)c1c(Nc2ccc(C)cc2)nnc(-c2ccccc2)c1-c1ccccc1,/,-14%[46.1 µM],-31,/,/,-3%[46.1 µM]
CCOc1ccc(CCNC(=O)c2nn(C)c3c2CS(=O)(=O)c2ccccc2-3)cc1OCC,11%,?,1,6.3µM*,?,?
CC(=O)c1c(C)oc2ccc(N(C(C)=O)S(=O)(=O)c3cccc4cccnc34)cc12,?,?,-79*,?,?,?
COC(=O)C(c1ccccc1)C1CCCCN1 (stereo not drawn),?,/,/,/,-13%,/
Cc1nc(NC2=NCN(Cc3ccco3)CN2)nc2ccccc12,1.9µM*,/,/,/,-20%,-3%
CC(=O)N(c1ccccc1)c1ccc([N+](=O)[O-])cc1[N+](=O)[O-],-29%,25%,-11,-7%,-8%,12%
O=C(Nc1ccc2c(c1)N(Cc1ccccc1)C(=O)c1ccccc1S2)NC1CC1,12µM*,?,0,9%,6.6µM*,?
COc1cc(C)c2occ(/C(C)=N\O)c2c1,-16%,5%,43,8.9µM*,4%,5%
COc1ccc([C@H]2[C@H](C(=O)OC(C)(C)C)N3N=Cc4ccccc4C3C23C(=O)c2ccccc2C3=O)c(OC)c1 (stereo partly drawn),1µM*,-11%,-7,1%,2.9µM*,?
COc1ccc(C)cc1S(=O)(=O)N1c2ccc(C)cc2C2CN(C)CCC21 (stereo not drawn),10µM*,?,-4,?,?,?
CC1=C(c2ccc(Cl)cc2)S(=O)(=O)N=C1N1CCN(c2cccc(C(F)(F)F)c2)CC1,/,-23%[46.1 µM],-60*,/,/,?
Cc1ccc(Cl)c2sc(NC(=O)CS(=O)(=O)c3ccc(Cl)cc3)nc12,/,?,0,/,/,/
Cc1cc(NC(=O)c2cnn3c(C(F)F)cc(-c4ccccc4)nc23)no1,-7%,-8%,8,?,?,?
Cc1c(C(=O)NCc2cccs2)oc2ccc(Br)cc12,/,?,14,-2%,51%,7.3µM*
COc1cccc(CNCc2ccc(OC)cc2OC)c1,0%,/,-9,-6%,0%,/

# Screening data (PubChem BioAssay)
